Reference: PubChem BioAssay (Tox21)
Results filed as inconclusive are left out. Where a call stands in place of a potency, no number is given. Unmarked numbers belong to inactive results. Activity calls are given as the source filed them. Calls come from the whole dose curve.

Target: Beta-2 adrenergic receptor (Homo sapiens) (UniProt P07550)
Test: Adrenergic beta2 receptor (ADRB2) small molecule agonists, cell-based qHTS assay (AID 1963593);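 for activation: CHO cells stably overexpressing human ADRB2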
How it was run: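 CHO cells stably over-expressing ADRB2 were plated overnight at 37C, then dosed with compounds plus a stimulation mix containing 100uM IBMX and 25uM Ro-20-1724 for 0.5hr at room temperature. cAMP was measured by HTRF competition, 1hr.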
Potency is the fitted concentration of half-maximal effect.

Chain of Beta-2 adrenergic receptor (Homo sapiens) (P07550 whole entry, looked up): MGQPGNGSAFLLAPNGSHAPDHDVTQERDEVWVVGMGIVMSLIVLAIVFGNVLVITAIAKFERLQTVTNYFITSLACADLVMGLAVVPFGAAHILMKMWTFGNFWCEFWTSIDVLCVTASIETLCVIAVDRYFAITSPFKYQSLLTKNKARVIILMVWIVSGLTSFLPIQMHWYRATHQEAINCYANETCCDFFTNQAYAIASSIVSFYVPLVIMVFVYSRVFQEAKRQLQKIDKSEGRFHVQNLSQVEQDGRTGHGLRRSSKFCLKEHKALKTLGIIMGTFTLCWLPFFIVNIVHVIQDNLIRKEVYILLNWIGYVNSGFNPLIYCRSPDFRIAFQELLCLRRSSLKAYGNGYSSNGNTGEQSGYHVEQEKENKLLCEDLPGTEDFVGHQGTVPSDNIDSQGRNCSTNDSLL

Compound | Potency | activation
CCC(OC(C)=O)C(CC(C)NC)(c1ccccc1)c1ccccc1 (stereo not drawn) | inactive | 
CCC1COC(Cn2cncn2)(c2ccc(Cl)cc2Cl)O1 (stereo not drawn) | inactive | 
C[C@@H]1CC2=CC(=O)CC[C@@H]2[C@H]2CC[C@@]3(C)[C@@H](CC[C@]3(C)O)[C@@H]21 | inactive | 
COC1CC(=C(c2cccs2)c2cccs2)C[N+](C)(C)C1 (stereo not drawn) | inactive | 
COc1cc(Cl)c(OC)cc1Cl | inactive | 
BrCCCCBr | inactive | 
CC(Oc1cccc(Cl)c1)C(=O)O (stereo not drawn) | inactive | 
O=C(O)C(Br)CBr (stereo not drawn) | inactive | 
O=C(O)CC(Cl)C(=O)O (stereo not drawn) | inactive | 
CC(C)[C@@H](Nc1ccc(C(F)(F)F)cc1Cl)C(=O)OC(C#N)c1cccc(Oc2ccccc2)c1 (stereo partly drawn) | inactive | 
N#CCCl | inactive | 
COC(=O)N(C(=O)N1CO[C@@]2(C(=O)OC)Cc3cc(Cl)ccc3C2=N1)c1ccc(OC(F)(F)F)cc1 | inactive | 
C[C@]12CC[C@H]3[C@@H](CCC4=CC(=O)CC[C@@]43C)[C@@H]1CC[C@@H]2C(=O)O | inactive | 
C[N+](C)(C)CCOC(=O)C(O)(c1ccccc1)c1ccccc1 | inactive | 
O=C(NC(=O)c1c(F)cccc1F)Nc1cc(Cl)c(F)c(Cl)c1F | inactive | 
COC(=O)C(c1ccccc1)C1CCCCN1 (stereo not drawn) | inactive | 
CNC(C)Cc1ccccc1OC (stereo not drawn) | inactive | 
CCCCCCCCP(=O)(O)O | inactive | 
CCN(CC)C(=O)Cl | inactive | 
CCC(C(N)=O)N1CCCC1=O (stereo not drawn) | inactive | 
Cc1cccc(Cc2cnc[nH]2)c1C | inactive | 
CC(C)NCC(O)c1ccccc1Cl (stereo not drawn) | 668 nM (active) | 

Compound | Potency | activation
CN1C(=O)CN=C(c2ccccc2)c2cc([N+](=O)[O-])ccc21 | inactive | 
S=C=Nc1cccc2ccccc12 | inactive | 
NC(=O)C(Cl)Cl | inactive | 
CC(C(O)c1ccccc1)N(C)C/C=C/c1ccccc1 (stereo not drawn) | inactive | 
CC1(c2ccc(Oc3ccccc3)cc2)OC(=O)N(Nc2ccccc2)C1=O (stereo not drawn) | inactive | 
ClC=C(Cl)Cl | inactive | 
CC(C)CCCCCCCOC(=O)c1ccccc1C(=O)OCCCCCCCC(C)C | inactive | 
CC(=O)CN(CC(C)=O)N=O | inactive | 
CC(=O)OCC1=C(C(=O)O)N2C(=O)[C@@H](N)[C@H]2SC1 |  | 15.1% [at 19 µM]
CN(CCCC(O)c1cccnc1)N=O (stereo not drawn) | inactive | 
C1CCNCC1 | inactive | 
COc1ccc(C(=O)N2CCCC2=O)cc1 | inactive | 
CCCCCCCCCCCCCCCCCCn1cc[n+](C)c1 | inactive | 
Nc1n[nH]c(N)n1 | inactive | 
C#CC(O)(C=CCl)CC (stereo not drawn) | inactive | 
CC(C)(C)c1ccc(CSc2cnn(C(C)(C)C)c(=O)c2Cl)cc1 | inactive | 
CC[C@]1(O)CC[C@H]2[C@@H]3CCC4=CCCC[C@@H]4[C@H]3CC[C@@]21C | inactive | 
O=C(NC(=O)c1c(F)cccc1F)Nc1cc(Cl)c(Oc2ncc(C(F)(F)F)cc2Cl)c(Cl)c1 | inactive | 
CC(Cc1ccccc1)NCCCCl (stereo not drawn) | inactive | 
Oc1ccccc1Br | inactive | 
CC1=C(C(=O)O)N2C(=O)[C@@H](N)[C@H]2SC1 |  | 0.75% [at 19 µM]
